# Experimental data published in PubChem BioAssay AID504834 (National Center for Advancing Translational Sciences (NCATS), 2011).
# Screen size: about 320,000 compounds; about 22,000 (6.9%) were called active. Another 27% or so got no clear call; they are omitted. The sample holds actives, similar compounds and a random draw of the others, so the mix is not that of the screen. Calls follow the shape of the dose curve; as a rule, active = well fitted inhibition curve with a large enough effect; inconclusive = small, poorly fitted or top-dose-only effect, or another doubt; inactive = no such curve, though single readings can be large or run the other way.
# Experiment: Primary qHTS for delayed death inhibitors of the malarial parasite plastid, 96 hour incubation
# Conditions: P. falciparum luciferase reporter growth; series mostly up to 28.7 µM; activity change, negative = inhibition: at the top concentration
# Procedure, shortened: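 Readout is luminescence from an integrated firefly luciferase in P. falciparum. Red cells, 2% hematocrit and 0.05% parasitemia final, were cultured with compound through two parasite generations (96 hours) at 37 C, 5% CO2.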
# % is scaled to controls: 0 for no effect and ±100 for the full control effect; potency is read from the fitted curve at half-maximal effect.
Structure (SMILES),"activity change, negative = inhibition",Potency
O=C(Cn1c(-c2cncs2)nc2ccccc21)NC1CCCC1,,9.28 µM (active)
Cc1ccccc1NC(=O)C1CCCN(C(=O)NCc2ccccc2)C1 (stereo unspecified),-4.69% (inactive),
Cc1nc2ccc(S(=O)(=O)NC(C(=O)N3CCCCCC3)C(C)C)cc2s1 (stereo unspecified),-2.11% (inactive),
C/C=C(\C)C(=O)N1CC2(CC(c3cccc(NC(=O)CCCCC)c3)=NO2)C[C@@H]1C(N)=O (stereo partly specified),23.1% (inactive),
COc1cc(-c2nnc(NC(=O)C3=COCCO3)o2)cc(OC)c1OC,-2.47% (inactive),
Cc1nc(SCC(=O)NC2CCCCC2C)c(C#N)c(C)c1C (stereo unspecified),-0.344% (inactive),
O=S(=O)(Cc1nnnn1-c1ccc(Br)cc1)c1ccc(F)cc1,13.9% (inactive),
CN(CC(=O)NC1CCCCC1)S(=O)(=O)c1cccc2cccnc12,22.2% (inactive),
CC(C)CC(=O)Nc1cc(C(F)(F)F)ccc1N1CCOCC1,-85.5% (inactive),
Cn1c(=O)[nH]c(=O)c2c1[nH]c(=S)n2Cc1ccccc1,10.9% (inactive),
CCOC(=O)C1CCN(Cc2ccc(-c3ccccc3)cc2)CC1,-21.5% (inactive),
COc1ccc(N2CCN(CCNC(=O)Nc3cc(Cl)ccc3Cl)CC2)cc1,,5.22 µM (active)
COc1ccc(C(=O)NC(C)CCc2ccccc2)c(OC)c1 (stereo unspecified),-22.5% (inactive),
COc1ccc(CNC(=O)CNC(=O)c2sc3ccccc3c2Cl)cc1OC,0.724% (inactive),
O=C(NN1C(=O)C2CCCCC2C1=O)c1ccco1 (stereo unspecified),83.6% (inactive),
CCOC(=O)c1sc(NC(=O)CSc2nc3c(c(=O)n2-c2ccccc2)SCC3)c(C(=O)OCC)c1C,,3.7 µM (active)
CC(=O)c1ccc(S(=O)(=O)N2CCC3(CC2)OCCO3)cc1,-2.99% (inactive),
O=C(O)c1ccccc1-c1ccccc1C(=O)Nc1ccccc1Br,-27.2% (inactive),
CC(C(=O)N(C)CC(=O)Nc1ccccc1C(F)(F)F)N1C(=O)c2ccccc2C1=O (stereo unspecified),-12.6% (inactive),
Cc1c(C(C)(C)O)[nH]c2ccc(C#N)cc12,108% (inactive),
Cc1nc(-c2ccc([N+](=O)[O-])cc2)c(-c2ccccc2)o1,35.4% (inactive),
COc1ccc(C(=O)NC(=S)Nc2ccc(N3CCCC3)cc2)cc1OC,-18.8% (inactive),

Structure (SMILES),"activity change, negative = inhibition",Potency
CCCNC(=O)C(=O)Nc1cc2c3c(c1)CCC(=O)N3CCC2,28.4% (inactive),
CCCCN(C1CCS(=O)(=O)C1)S(=O)(=O)c1ccc(C(C)C)cc1 (stereo unspecified),2.84% (inactive),
COc1cc(C(C(=O)NC2CCCC2)N(C(=O)c2ccco2)c2ccccc2C(C)=O)cc(OC)c1OC (stereo unspecified),-73.6% (inactive),
Cc1ccc(S(=O)(=O)N(CCCN(C)C)Cc2ccc3c(c2)OCO3)cc1,29.2% (inactive),
O=c1cc(CN2CCN(S(=O)(=O)/C=C/c3ccccc3)CC2)c2ccc(O)cc2o1,,11.7 µM (active)
CCCCN(C(=O)c1nn(C)c(=O)c2ccccc12)c1c(N)n(CCC)c(=O)[nH]c1=O,14.7% (inactive),
CC1CCCCC1NC(=O)COC(=O)Cc1ccc(Cl)cc1 (stereo unspecified),7.06% (inactive),
CCOC(=O)c1cnc(-n2nc(C)cc2C)nc1-n1nc(C)cc1C,26% (inactive),
CCCCCCCNC(=O)C1(CC2CC(c3cccc(Br)c3)=NO2)CCN(C(=O)c2cc(OCC)c(OCC)c(OCC)c2)CC1 (stereo unspecified),,0.329 µM (active)
CSCCC(NC(=O)c1ccccc1)C(=O)N1CCN(Cc2ccc(Cl)cc2)CC1 (stereo unspecified),,1.65 µM (active)
Cc1ccc(OCCNC(=O)CN2C(=O)NC3(CCCC3)C2=O)cc1,5.65% (inactive),
CCN1C(=O)/C(=c2\s/c(=C3\Sc4ccccc4N3C)c(=O)n2C)N(C)C1=S,6.98% (inactive),
Cc1ccccc1C1=NC(C(F)(F)F)(C(F)(F)F)c2c(n(-c3ccc(F)cc3)c(=O)[nH]c2=O)N1,,11.7 µM (active)
CCOC(=O)C1CCN(C(=O)C2CCN(S(=O)(=O)N3CCCC3)CC2)CC1,,6.57 µM (active)
CCc1ccc(NC(=O)Cn2nnc(C(=O)NCc3ccc4c(c3)OCO4)c2N)cc1,20.3% (inactive),
CCc1cccc(C)c1NC(=O)COC(=O)CNC(=O)c1cccs1,34.6% (inactive),
OC(c1nc2ccccc2[nH]1)C(O)C(O)C(O)c1nc2ccccc2[nH]1 (stereo unspecified),30.2% (inactive),
CC(C)(C)c1ccc(CN2C(=O)c3ccccc3S2(=O)=O)cc1,101% (inactive),
C=CCn1c(=NC(=O)c2ccc(S(=O)(=O)N3CCCC3)cc2)sc2cc(NC(C)=O)ccc21,,0.928 µM (active)
C/C=C/c1ccc(OCCCCN2CCC(C)CC2)c(OC)c1,,5.22 µM (active)
CCc1nc(NCCO)c(C#N)c2c1CCCC2,8.09% (inactive),
CC(C)Cn1c(=O)c2ccccc2n2c(CCC(=O)NCc3ccccn3)nnc12,,13.1 µM (active)

Structure (SMILES),"activity change, negative = inhibition",Potency
Cc1cc(C)nc(NS(=O)(=O)c2ccc(N3C(=O)C4CCCCC4C3=O)cc2)n1 (stereo unspecified),77.2% (inactive),
N#CCc1ccc(NC(=O)c2ccccc2C(=O)Nc2ccc(CC#N)cc2)cc1,16.3% (inactive),
Cc1c(S(=O)(=O)NC(C)c2ccccc2)c(=O)n(C)c(=O)n1C (stereo unspecified),5.42% (inactive),
CC(=O)Nc1ccc(NC(=O)C2CCCN2S(=O)(=O)c2cccc(C(F)(F)F)c2)cc1 (stereo unspecified),6.66% (inactive),
O=C1CN(C(=O)CN2C(=O)NC3(CCCCC3)C2=O)c2ccccc2N1,,14.7 µM (active)
COc1cccc(C(=O)NC(=O)Nc2nc(C)cc(C(F)(F)F)n2)c1,43.9% (inactive),
COc1ccc(N(CC(=O)Nc2cccc3ccccc23)S(C)(=O)=O)c(OC)c1,-37.1% (inactive),
O=C(Nc1cccc(NC(=O)c2ccc(Br)cc2)c1)c1ccccc1,71.5% (inactive),
C#CC(C)(C)NC(=O)CSc1nc2c(c(=O)n(C)c(=O)n2C)n1CCCC,-3.48% (inactive),
CC(C)N(Cc1nnc(-c2ccccc2Br)o1)C(=O)c1cc(Cl)nc2ccccc12,,14.7 µM (active)
O=C(Nn1cnc2ccccc2c1=O)c1ccccc1,12.2% (inactive),
CCCc1nc2c(C)cc(-c3nc4ccccc4n3C)cc2n1Cc1ccc(-c2ccccc2C(=O)O)cc1,,1.51 µM (active)
O=C(O)CN1CCN(C(c2ccccc2)c2ccccc2)CC1,-16% (inactive),
O=C(O)CCCC(=O)Nc1ccc(Oc2cccc(C(F)(F)F)c2)nc1,-3.37% (inactive),
CS(=O)(=O)c1ccc(Cl)c(NC(=O)COC(=O)c2ncc(Cl)c(Cl)c2Cl)c1,19.4% (inactive),
N#Cc1nc(Cc2ccccc2)oc1NCCc1ccccc1,0.675% (inactive),
COc1ccccc1CCNS(=O)(=O)c1cn(C)nc1C,90.8% (inactive),
CC1(C)Oc2ccc3ccc(=O)oc3c2/C(=N/O)C1=O,-23.1% (inactive),
CC(C)(c1ccccc1)c1ccc(OCCN)cc1,27.9% (inactive),
COc1cccc(CNC(=O)C2CCCN(c3ncnc4c3nc3n4CCCCC3)C2)c1 (stereo unspecified),23.4% (inactive),
COc1ccc(NC(=S)N2CCc3cc(OC)c(OC)cc3C2)cc1,6.7% (inactive),
Cc1cc(NC(=O)CN2CCC(O)(c3cccc(F)c3)CC2)no1,0% (inactive),

Structure (SMILES),"activity change, negative = inhibition",Potency
CCOc1ccc(N/C(N)=N/c2nc(C)c(C)c(=O)[nH]2)cc1,-14.9% (inactive),
CC(C)(C)OC(=O)NC(Cc1ccccc1)C(=O)NC(CSC1CCCCO1)C(=O)NN (stereo unspecified),-13.4% (inactive),
O=C(c1c(F)cccc1F)N1CCN(c2ncc(Br)cn2)CC1,8.96% (inactive),
CCC1(C)Cc2c(sc3[nH]c(=S)n(Cc4ccccc4)c(=O)c23)CO1 (stereo unspecified),16.8% (inactive),
O=C(NCc1cccc(C(F)(F)F)c1)c1cccc(S(=O)(=O)N2CCN(Cc3ccccc3)CC2)c1,-17.2% (inactive),
CCC(=O)N1CCc2cc(S(=O)(=O)CCC(=O)N3CCN(c4ccccc4F)CC3)ccc21,29.7% (inactive),
CNC(=O)CSc1nnnn1-c1ccc(C)cc1C,43.2% (inactive),
Nc1nnnn1/N=C/c1cc([N+](=O)[O-])ccc1O,-13.5% (inactive),
CNc1nc(SC)nc(N(C#N)CC(=O)OC)n1,,8.28 µM (active)
CCC(=O)Nc1ccc2nn(-c3ccc(F)cc3)nc2c1,0% (inactive),
Cc1cc(C(=O)N/N=C/c2ccccc2[N+](=O)[O-])c(C)o1,33.4% (inactive),
Cc1ccc2nc(-c3cccc(Br)c3)cc(C(=O)Nn3cnnc3)c2c1,-3.98% (inactive),
c1n[nH]c(NCc2ccc3c(c2)OCO3)n1,2.18% [at 5.75 µM] (inactive),
O=C(Cn1c(=O)n(Cc2ccco2)c(=O)c2ccccc21)NCC1CCCO1 (stereo unspecified),81.7% (inactive),
CCOc1ccc(NC(=O)CN(C)C(=O)CSc2ccccc2)cc1OCC,17.1% (inactive),
O=C(COC(=O)c1ccc(O)cc1O)NNC(=O)c1cccs1,-15.8% (inactive),
COc1ccccc1C(=O)Nc1ccnn1C1CCN(Cc2cnn(C)c2)CC1,-28.4% (inactive),
N#C/C=C/N1CCN(Cc2ccc3c(c2)OCO3)CC1,23.3% (inactive),
CC(C)(C)NC(=O)NC(=O)CN1CCC(Cc2ccccc2)CC1,-37.5% (inactive),
O=C(NCc1csc(-c2cccs2)n1)C1CC1,88.8% (inactive),
O=C(Nc1ncccc1O)c1ccc(S(=O)(=O)N2CCCC2)cc1,,2.08 µM (active)
Cc1cc(C)n(-c2nnc(N3CCN(c4ccccc4)CC3)nn2)n1,,0.329 µM (active)

Structure (SMILES),"activity change, negative = inhibition",Potency
Cc1nn(C)c(Cl)c1CN1CCC(Oc2ccc(C(=O)N3CCCC3)cc2)CC1,50% (inactive),
COc1ccc(C2CC(c3ccccc3)=NN2C(=O)COC(=O)COc2ccccc2)cc1 (stereo unspecified),23.8% (inactive),
CCOc1ccc(S(=O)(=O)Nc2ccc(OC)nc2)cc1,20.5% (inactive),
Cc1ccc(NC(=O)Cc2nc(COC(=O)C(C)NS(=O)(=O)c3ccc(C)cc3)cs2)cc1 (stereo unspecified),21.2% (inactive),
CC(C)OCCCNC(=O)c1cc(Sc2ccc(F)cc2)nc2ccccc12,,3.29 µM (active)
Cc1csc(NC(=O)C2CCN(S(=O)(=O)c3ccccc3)CC2)n1,-10.6% (inactive),
Cc1oc(-c2ccccc2Cl)[n+]([O-])c1C,6.5% (inactive),
O=C(N/N=C/c1ccc([N+](=O)[O-])o1)c1cc([N+](=O)[O-])cc([N+](=O)[O-])c1O,-102% (inactive),
CCn1nccc1C(=O)Nc1ccc(S(=O)(=O)NC23CC4CC(CC(C4)C2)C3)cc1,,6.57 µM (active)
Cc1ccc(CN2CCNC(=O)C2CC(=O)NCc2csc(C(C)C)n2)cc1 (stereo unspecified),,11.7 µM (active)
Cc1cc2ccccc2n1CCC(=O)O,29% (inactive),
CC(=O)Nc1ccc(S(=O)(=O)NC2Cc3ccccc3C2)cc1,3.82% (inactive),
CCOc1ccccc1C1CC(c2cccc(NS(C)(=O)=O)c2)=NN1C(=O)c1ccccc1 (stereo unspecified),,13.1 µM (active)
O=C(CN1CCN(C(=O)c2cccc(F)c2)CC1)Nc1ccccc1F,43.4% (inactive),
Cc1ccc(Nc2nc(N3CCOCC3)nc(N3CCOCC3)n2)cc1Cl,-16.3% (inactive),
Cc1ccc(Cl)c(OCC(=O)N(C)CC(=O)Nc2ccc(N3CCOCC3)cc2)c1,0.319% (inactive),
Cn1sc(NC(=O)c2ccccc2)nc1=O,20% (inactive),
CC1C(=O)NC(=O)C1c1ccccc1 (stereo unspecified),130% (inactive),
